Experimental data taken from PubChem BioAssay (NCI).
About 79,000 compounds went through this panel and 15% of them were active in at least one assay; those are over-represented in the sample as a whole. Active and inactive are the calls of the source. No stated cut-off is given here; in the data, active means growth inhibition above about 70%; inactive means the rest.

Assays:
[1] = NCI Yeast Anticancer Drug Screen. Data for the rad52 strain (AID 147);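 further: 0% = growth of vehicle-treated control cultures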; details: S. cerevisiae rad52 mutant growth inhibition, stronger effect = higher value
How it was run: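 Inhibition of yeast growth, referenced to vehicle controls, was the measured output for a strain with defective DNA damage repair.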

[2] = NCI Yeast Anticancer Drug Screen. Data for the wt1 strain (AID 149);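 further: 0% = growth of vehicle-treated wt1 cultures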; details: S. cerevisiae wt1 strain (SPY 50644) growth inhibition, stronger effect = higher value
How it was run: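 The wt1 strain was treated with compounds, and growth was compared with vehicle-treated cultures to give inhibition.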

[3] = NCI Yeast Anticancer Drug Screen. Data for the mgt1 strain (AID 153); details: S. cerevisiae mgt1 mutant growth inhibition, stronger effect = higher value
How it was run: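 In the mgt1 strain, test compounds were added and growth inhibition was determined relative to vehicle-treated controls.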

[4] = NCI Yeast Anticancer Drug Screen. Data for the mec2-1 strain (AID 157); details: S. cerevisiae mec2-1 strain, stronger effect = higher value
How it was run: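 Each compound was tested on mec2-1 yeast, a strain altered in DNA damage repair or cell cycle control. Growth inhibition is reported relative to vehicle.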

[5] = NCI Yeast Anticancer Drug Screen. Data for the rad14 strain (AID 159);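 further: 0% = growth of vehicle-treated control cultures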; details: S. cerevisiae rad14 strain growth inhibition, stronger effect = higher value
How it was run: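 Readout: yeast growth inhibition, referenced to vehicle-only cultures. Strain bears a defined alteration in DNA damage repair.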

[6] = NCI Yeast Anticancer Drug Screen. Data for the sgs1 mgt1 strain (AID 161);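 further: 0% = growth of cultures given vehicle only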; details: S. cerevisiae sgs1 mgt1 strain, stronger effect = higher value
How it was run: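 Mutant yeast exposed to compound; growth scored against vehicle-only wells.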

[7] = NCI Yeast Anticancer Drug Screen. Data for the CLN2oe strain (AID 163);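 further: 0% = growth of vehicle-only control cultures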; details: S. cerevisiae CLN2oe strain, stronger effect = higher value
How it was run: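 First, the altered yeast strain was treated with each compound; second, its growth was measured; finally, inhibition was derived by comparison with vehicle controls.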

[8] = NCI Yeast Anticancer Drug Screen. Data for the cln2 rad14 strain (AID 165);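 further: 0% = growth equal to vehicle treated cultures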; details: S. cerevisiae cln2 rad14 strain, stronger effect = higher value
How it was run: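 Test compounds were added to cln2 rad14 yeast cultures; inhibition of growth was then determined by comparison with vehicle treatment.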

[9] = NCI Yeast Anticancer Drug Screen. Data for the bub3 strain (AID 167); details: S. cerevisiae bub3 mutant strain, stronger effect = higher value
How it was run: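 Part of a panel of yeast mutants defective in DNA damage repair or cell cycle regulation. Each strain is grown with compound, and inhibition is calculated relative to solvent-treated cultures.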

[10] = NCI Yeast Anticancer Drug Screen. Data for the wt2 strain (AID 169);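 further: 0% = growth of vehicle-treated yeast cultures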; details: S. cerevisiae wt2 strain growth inhibition, stronger effect = higher value
How it was run: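 The panel's yeast strains carry defined changes in DNA repair or cell cycle genes. Each strain is grown with compound, and growth loss is scored relative to vehicle.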

[11] = NCI Yeast Anticancer Drug Screen. Data for the mlh1 strain (AID 171);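 further: 0% = growth of vehicle-treated control cultures of the same strain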; details: S. cerevisiae mlh1 strain growth inhibition, stronger effect = higher value
How it was run: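 Inhibition values reflect reduced yeast growth in the presence of compound, referenced to vehicle controls, using a strain chosen for its alteration in DNA repair or cell cycle control.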

[12] = NCI Yeast Anticancer Drug Screen. Data for the sgs1 strain (AID 173);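 further: 0% = growth of vehicle-only control cultures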; details: S. cerevisiae sgs1 mutant, stronger effect = higher value
How it was run: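 Vehicle-treated cultures served as reference for growth inhibition of a yeast strain altered in DNA damage repair or cell cycle control after compound exposure.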

[13] = NCI Yeast Anticancer Drug Screen. Data for the mlh1 rad18 strain (AID 175); details: S. cerevisiae mlh1 rad18 strain growth inhibition, stronger effect = higher value
How it was run: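 Inhibition values reflect reduced growth of mutant yeast versus vehicle-treated controls following compound exposure; the mutations affect DNA damage repair.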

[14] = NCI Yeast Anticancer Drug Screen. Data for the rad18 strain (AID 177); details: S. cerevisiae rad18 mutant growth inhibition, stronger effect = higher value
How it was run: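 Steps: expose repair-mutant yeast to compound; measure growth; express as inhibition relative to vehicle control.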

[15] = at 5.0 µM (retest, dose inferred, filed as 0.5)
[16] = at 50.0 µM (retest, dose inferred, filed as 5.0)

Measured: growth inhibition

O=C(/C=N/O)Nc1cc(Cl)c(Cl)cc1Cl
inactive: [1]; at 1.2 µM -45% | [1]; at 3.7 µM -47% | [1]; at 11.0 µM -40% | [1]; at 33.0 µM -1% | [1]; at 100.0 µM 62% | [2]; at 1.2 µM -37% | [2]; at 3.7 µM -35% | [2]; at 11.0 µM -36% | [2]; at 33.0 µM -12% | [2]; at 100.0 µM 3% | [3]; at 1.2 µM -8% | [3]; at 3.7 µM -9% | [3]; at 11.0 µM 34% | [3]; at 33.0 µM 60% | [4]; at 1.2 µM -34% | [4]; at 3.7 µM -22% | [4]; [15] 55% | [4]; at 11.0 µM -26% | [4]; at 33.0 µM -3% | [4]; at 50.0 µM 65% | [4]; at 100.0 µM 43% | [5]; at 1.2 µM -39% | [5]; at 3.7 µM -31% | [5]; at 11.0 µM -32% | [5]; at 33.0 µM 23% | [6]; [15] -12% | [7]; at 1.2 µM 6% | [7]; at 3.7 µM 18% | [7]; at 11.0 µM 1% | [7]; at 33.0 µM 18% | [7]; at 100.0 µM 63% | [8]; [15] 67% | [9]; at 1.2 µM -32% | [9]; at 3.7 µM -27% | [9]; [15] 17% | [9]; at 11.0 µM -21% | [9]; at 33.0 µM 8% | [9]; at 100.0 µM 57% | [10]; at 1.2 µM -56% | [10]; at 3.7 µM -58% | [10]; at 11.0 µM -38% | [10]; at 33.0 µM -1% | [10]; at 100.0 µM 37% | [11]; at 1.2 µM -34% | [11]; at 3.7 µM -26% | [11]; at 11.0 µM -9% | [11]; at 33.0 µM 37% | [12]; at 1.2 µM -55% | [12]; at 3.7 µM -31% | [12]; at 11.0 µM -36% | [12]; at 33.0 µM 28% | [12]; at 100.0 µM 67% | [13]; [15] 36% | [13]; at 50.0 µM 47.2% | [14]; at 1.2 µM -28% | [14]; at 3.7 µM -18% | [14]; at 11.0 µM -12% | [14]; at 33.0 µM 36%
active: [3]; at 100.0 µM 92% | [4]; [16] 98% | [5]; at 100.0 µM 75% | [6]; [16] 84% | [8]; [16] 77% | [9]; [16] 89% | [11]; at 100.0 µM 79% | [13]; [16] 99% | [14]; at 100.0 µM 78%
